This note sets out measurements from PMC5540273 (PLoS ONE, 2017).

Some test systems named below: PIK3C2G; PIK3CA; PIK3CB; PIK3CD; PIK3CG; PIKFYVE; PIM1; PIM2; PIM3.
Holding throughout (conditions): concentration: 1 μM, replicates: in singlicate; n = 1
A further assay has as its system T1, PIK4CB.
T1 construct: gene PI4KB
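Note: KINOMEscan kinase panel screen.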

Consider `Cc1cc(-c2ccnc(Nc3cccc(C#N)c3)n2)cc(C)c1O` [GSK1440913], for which the “%Inh” value in the assay with PIK3C2G was 24%; in the assay on PIK3CA, 1%; in the assay with PIK3CB, 0%; in the assay with PIK3CD, 47%; in the assay on PIK3CG, 67%; with PIK4CB, 97%. Moreover, the “%Inh” value is listed as 90% with PIKFYVE, 0% in the assay on PIM1, 0% with PIM2 and 0% with PIM3.

As for `COC(=O)Nc1nc2ccc(Oc3ccc(NC(=O)Nc4cc(C(F)(F)F)ccc4F)cc3)cc2[nH]1.Cl` [GW654607], the “%Inh” value in the assay with PIK3C2G is recorded as 0%; with PIK3CA it was 0%; in the assay on PIK3CB, 17%; with PIK3CD it was 0%; in the assay with PIK3CG, 3%; in the assay with PIK4CB it was 0%. The “%Inh” value in the assay on PIKFYVE, with PIM1, with PIM2 and with PIM3 was 0% throughout.

`NCCC(NC(=O)c1cc(Br)c(-c2ccnc3[nH]ccc23)s1)c1ccccc1.O=C(O)C(F)(F)F.O=C(O)C(F)(F)F` (stereo not drawn) [GSK1307810]: the “%Inh” value was 0% in the assay on PIK3C2G; 0% in the assay with PIK3CA; 6% in the assay with PIK3CB; 7% with PIK3CD; 2% in the assay on PIK3CG; 8% in the assay with PIK4CB. Further, the “%Inh” value stood at 9% with PIKFYVE, 66% in the assay on PIM1, 95.5% in the assay on PIM2 and 45% in the assay on PIM3.

`Cc1ccc(O)cc1Nc1ccnc2cc(-c3ccc(CN4CCCCC4)o3)ccc12` [GW557777]: the “%Inh” value came out at 16% in the assay on PIK3C2G; 0% with PIK3CA; 0% in the assay with PIK3CB; 0% in the assay on PIK3CD; 0% in the assay with PIK3CG; 0% in the assay on PIK4CB. In addition, the “%Inh” value in the assay on PIKFYVE worked out at 0%; in the assay with PIM1, 0%; in the assay on PIM2, 2%; in the assay on PIM3, 7%.

Take `N#CC1(c2cccc(C(=O)Nc3cccc(Oc4ccc5nc(NC(=O)C6CC6)sc5n4)c3)c2)CC1`: the “%Inh” value with PIK3C2G, with PIK3CA, with PIK3CB, in the assay with PIK3CD, in the assay with PIK3CG and in the assay with PIK4CB was 0% each time. For the same compound, the “%Inh” value in the assay with PIKFYVE stood at 0%; with PIM1, 0%; in the assay with PIM2, 17%; with PIM3 it was 7%.

On to `COc1ccc(C)c(Nc2ccnc(Nc3ccc(-c4cnc[nH]4)cc3)n2)c1.Cl` [GW784041], for which the “%Inh” value came to 11% in the assay with PIK3C2G; 0% with PIK3CA; 0% in the assay with PIK3CB; 0% with PIK3CD; 11% with PIK3CG; 58% with PIK4CB. The “%Inh” value in the assay with PIKFYVE is listed as 0%; in the assay with PIM1, 0%; with PIM2, 9%; in the assay on PIM3 it was 0%.

Turning to `CN(c1ccc(NC(=O)Nc2cccc(Cl)c2)cc1)c1ccnc(N)n1.Cl` [GW830707], the “%Inh” value in the assay on PIK3C2G is listed as 11%; in the assay with PIK3CA, 0%; with PIK3CB, 20%; in the assay on PIK3CD, 48%; in the assay with PIK3CG it was 0%; in the assay on PIK4CB, 3%. In addition, the “%Inh” value is listed as 0% in the assay on PIKFYVE, 0% in the assay with PIM1, 11% in the assay on PIM2 and 3% in the assay on PIM3.

With `Fc1cc(Cl)ccc1Nc1ccnc2cc(-c3ccc(CN4CCSCC4)o3)ccc12` [GW560106], the “%Inh” value in the assay on PIK3C2G is on record as 0%; in the assay on PIK3CA, 0%; in the assay with PIK3CB, 0%; in the assay with PIK3CD it was 9%; in the assay with PIK3CG, 0%; in the assay on PIK4CB, 0%. Also, the “%Inh” value with PIKFYVE stood at 1%; in the assay on PIM1, 8%; with PIM2, 0%; in the assay with PIM3 it was 0%.

Consider `Cc1ccc(C)c(NC(=O)Nc2ccc(C)c(-c3ccc(C(=O)Nc4ccncc4)cc3)c2)c1` [GSK1398473], for which the “%Inh” value in the assay with PIK3C2G amounted to 0%; with PIK3CA, 0%; in the assay on PIK3CB it was 0%; in the assay on PIK3CD it was 0%; in the assay with PIK3CG, 0%; with PIK4CB, 8%. For the same compound, the “%Inh” value in the assay with PIKFYVE came out at 0%; with PIM1, 16%; with PIM2, 0%; in the assay with PIM3 it was 1%.

In the case of `Cc1ccc(NC(=O)c2ccc(Cl)c(Cl)c2)cc1-c1ccc(C(=O)Nc2ccncc2)cc1` [GSK1398460], the “%Inh” value is recorded as 0% in the assay with PIK3C2G; 3% in the assay with PIK3CA; 69% with PIK3CB; 0% in the assay on PIK3CD; 0% with PIK3CG; 3% in the assay on PIK4CB. In addition, the “%Inh” value is reported as 0% in the assay with PIKFYVE, 0% in the assay on PIM1, 0% in the assay on PIM2 and 3% in the assay on PIM3.

As to `COc1cc(Nc2ccnc3cc(-c4ccncc4)ccc23)cc(OC)c1OC.Cl` [GW494610], the “%Inh” value in the assay on PIK3C2G, with PIK3CA, in the assay with PIK3CB, in the assay on PIK3CD, in the assay with PIK3CG and in the assay on PIK4CB was 0% each time. For the same compound, the “%Inh” value is given as 0% in the assay on PIKFYVE, 11% in the assay with PIM1, 0% in the assay with PIM2 and 0% in the assay on PIM3.

On to `Cc1cccc(Nc2nc(N[C@H]3CCCC[C@H]3N)ncc2C(N)=O)c1.Cl` [GSK986310], for which the “%Inh” value was 0% with PIK3C2G; 0% in the assay with PIK3CA; 0% in the assay on PIK3CB; 0% with PIK3CD; 3% in the assay with PIK3CG; 0% with PIK4CB. The “%Inh” value was 0% with PIKFYVE, 43% in the assay on PIM1, 56% in the assay on PIM2 and 88% in the assay with PIM3.

Take `Cn1cc(-c2ccc3c(c2)CCN3C(=O)Cc2cc(F)cc(C(F)(F)F)c2)c2c(N)ncnc21` [GSK2635225]: the “%Inh” value with PIK3C2G was 47%; in the assay with PIK3CA it was 0%; with PIK3CB, 8%; with PIK3CD, 0%; in the assay on PIK3CG, 0%; in the assay on PIK4CB, 0%. Besides, the “%Inh” value came to 0% in the assay with PIKFYVE, 2% in the assay on PIM1, 0% in the assay with PIM2 and 6% in the assay on PIM3.

For `CC(C)c1nc(-c2cccc(NS(=O)(=O)c3c(F)cccc3F)c2)c(-c2ccnc(Nc3ccc(N4CCOCC4)nc3)n2)s1.Cl` [GSK1723980], the “%Inh” value in the assay on PIK3C2G, in the assay on PIK3CA, in the assay with PIK3CB, in the assay with PIK3CD, in the assay on PIK3CG and in the assay with PIK4CB was 0% each time. Besides, the “%Inh” value in the assay on PIKFYVE, in the assay on PIM1, in the assay with PIM2 and in the assay with PIM3 was 0% each time.

`Nc1ncc(-c2cn[nH]c2)c2scc(-c3ccc4c(c3)CCN4C(=O)Cc3ccccc3)c12` [GSK2593067]: the “%Inh” value with PIK3C2G was 0%; in the assay with PIK3CA, 0%; in the assay with PIK3CB it was 0%; in the assay with PIK3CD it was 5%; in the assay on PIK3CG, 0%; with PIK4CB it was 25%. Further, the “%Inh” value in the assay with PIKFYVE, with PIM1, with PIM2 and in the assay on PIM3 was 0% each time.

Turning to `Cl.N#CCc1ccc(Nc2nccc(Nc3ccc(Oc4ccccc4)cc3)n2)cc1` [GW639905], the “%Inh” value with PIK3C2G is recorded as 7%; with PIK3CA, 0%; in the assay on PIK3CB it was 0%; in the assay on PIK3CD it was 0%; in the assay with PIK3CG it was 0%; in the assay on PIK4CB, 0%. Also, the “%Inh” value in the assay with PIKFYVE is 13%; in the assay with PIM1, 0%; in the assay on PIM2 it was 0%; in the assay with PIM3, 0%.

For `O=C(O)C(F)(F)F.O=c1[nH]ccc2nc(N[C@@H]3CCNC3)nc(Nc3cc(Cl)cc(Cl)c3)c12` [GSK2188764], the “%Inh” value in the assay on PIK3C2G was 18%; in the assay with PIK3CA it was 7%; in the assay with PIK3CB, 25%; in the assay on PIK3CD it was 43%; in the assay on PIK3CG it was 53%; in the assay on PIK4CB it was 56%. The “%Inh” value in the assay on PIKFYVE is given as 20%; in the assay with PIM1, 44%; with PIM2, 0%; in the assay on PIM3, 66%.

As to `CCn1c(-c2nonc2N)nc2c(-c3ccccc3)ncc(OCCCN)c21.O=C(O)C(F)(F)F.O=C(O)C(F)(F)F` [GSK260205], the “%Inh” value was determined as 9% with PIK3C2G; 0% in the assay on PIK3CA; 0% with PIK3CB; 1% with PIK3CD; 0% in the assay with PIK3CG; 0% in the assay with PIK4CB. Moreover, the “%Inh” value is reported as 98.8% in the assay on PIKFYVE, 62% in the assay with PIM1, 2% in the assay with PIM2 and 44% in the assay on PIM3.
